Screening results as filed in PubChem.
Rows were chosen to be rich in hits. Some 7.4% of all compounds tested hit in one or more screens of this group.
SMN2 splice enh: increases expression of the SMN2 splice variant. HEK293 SMN2-luciferase splicing reporter, luminescence, 30-36 h. Potency, µM (highest dose often 46.1 µM), for inactives: at the top dose activity change, positive = activation, actives largely listed as activators. 2.8% of 210,000 active; further: % of control where 0% means no effect; nearly all actives have a fitted effect of over 55% in size
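HEK293 cells carry an SMN2 minigene-luciferase reporter in which exon 7 inclusion puts luciferase in frame. Cells were seeded at 2000 cells/well, attached for 10-12 hours, then exposed to compounds for 30-36 hours at 37C before ONE-Glo luminescence.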
NPC1 promoter act: NPC1 promoter activation | Huh7 NPC1 promoter luciferase reporter, 24 h | Potency, µM (titrated, usually from 9.22 µM), for the others: at the top dose activation, most hits filed as activators | 2.4% of 320,000 active; further: % of control where 0% means no effect; nearly all actives have a fitted effect of over 60% in size
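In 1536-well qHTS, Huh7 cells harboring an NPC1 promoter–luciferase construct received compound for 24 h; activation was quantified by luminescence following luciferase reagent addition.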
Rab9 prom act: Rab9 promoter activation; Huh7 Rab9 promoter-luciferase reporter, luminescence, 24 h; Potency, µM (doses to about 9.22 µM), for inactives: at the highest dose activation, negative = inhibition, most hits filed as activators; 2.8% of 320,000 active; AID 485297; further: % of control where 0% means no effect; nearly all actives have a fitted effect of over 60% in size
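Rab9 promoter-driven luciferase in stably transfected Huh7 cells; 1500 cells/well rested 2 h, exposed to compound in DMSO for 24 h at 37 °C, 5% CO2. Luminescence read 10 min after adding luciferase reagent at ambient temperature.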
ELG1 genotoxic: inducers of genotoxicity in HEK293T ELG1-luciferase cells. AID 504466. HEK293T ELG1-luciferase reporter, luminescence, 16 h. Potency, µM (titrated, usually from 46 µM), inactives show at the top dose activity change, positive = activation, actives largely listed as activators. 1.3% of 330,000 active; further: % of control where 0% means no effect; nearly all actives have a fitted effect of over 60% in size
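Cells (2,000/well) expressing the ELG1-luciferase fusion are dosed by pin tool and kept 16 hr at 37 °C, 5% CO2. Signal comes from ONE-Glo luciferase reagent after 30 min at room temperature.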
Luc counter: counter-screen: inhibitors of Kinase-Glo firefly luciferase | Potency, µM (series often up to 38.3 µM), for the others: at the highest dose activity change, negative = inhibition, hits mostly inhibitors | 0.28% of 200,000 active | Kinase-Glo luciferase, ATP luminescence, 8 min; further: on the % scale 0 is the no-effect control and ±100 the full control effect; nearly all actives have a fitted effect of over 60% in size
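Inhibition of Kinase-Glo luciferase light generation was assessed at 10 uM ATP in pH 7.2 imidazole buffer, with luminescence measured after eight minutes at ambient temperature.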
FLuc modulator: firefly luciferase modulation, counter-screen for miR-21 project; P08659; purified FLuc, Km substrates, luminescence inhibition; Potency, µM (highest dose often 57.5 µM), for inactives: top-dose activity change, negative = inhibition, usual class: inhibitors; 6.9% of 360,000 active;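 further: plate controls were vehicle for no effect and reference inhibitor for full effect; nearly all actives have a fitted effect of over 55% in size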
Target sequence (P08659 whole entry, looked up): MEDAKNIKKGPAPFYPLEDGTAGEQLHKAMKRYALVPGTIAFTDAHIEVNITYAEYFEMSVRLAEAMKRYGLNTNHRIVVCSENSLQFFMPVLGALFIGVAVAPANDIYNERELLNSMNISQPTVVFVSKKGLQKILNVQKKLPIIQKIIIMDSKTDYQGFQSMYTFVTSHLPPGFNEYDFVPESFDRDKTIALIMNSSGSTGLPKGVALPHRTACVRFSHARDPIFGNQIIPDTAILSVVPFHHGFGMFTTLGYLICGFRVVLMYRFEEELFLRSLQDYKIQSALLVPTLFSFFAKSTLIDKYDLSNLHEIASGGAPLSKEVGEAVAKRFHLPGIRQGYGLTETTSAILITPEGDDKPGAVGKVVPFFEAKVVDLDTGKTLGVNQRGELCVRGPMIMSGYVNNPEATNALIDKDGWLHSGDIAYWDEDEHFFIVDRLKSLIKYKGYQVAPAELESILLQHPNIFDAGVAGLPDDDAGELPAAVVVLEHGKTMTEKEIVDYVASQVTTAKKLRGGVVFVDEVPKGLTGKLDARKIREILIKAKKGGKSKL
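Purified P. pyralis luciferase (10nM final) with 10uM D-luciferin and 10uM ATP (Km levels) in 50mM Tris acetate pH 7.5, 10mM Mg acetate, 0.01% Tween-20, 0.05% BSA; qHTS 6-point titration, ~60 µM downward; luminescence read.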
* marks the source's active call; other numbers are inactive results; [ ] = another dose, or the depositor's remark. The call rests on the fitted dose curve; in most records, active means well fitted curve in the direction sought with a large enough effect; inconclusive means small, poorly fitted or top-dose-only effect, or another doubt; inactive means no such curve, though single readings can be large; an effect the other way counts as inactive or inconclusive. Potency means the concentration at half of the fitted maximal effect.

Screening Cc1ccc2scc(N3CCc4ccccc4C3)c(=O)c2c1 returned FLuc modulator 4.8µM*.
`Cc1ccc(-n2nc(C)c3nc(CCC(=O)Nc4cccc(C)c4C)c(=O)n(C)c32)cc1` gave FLuc modulator 6%.
CCCOc1ccccc1C(=O)N1CCCCC1CCN1CCCCC1 (stereo not given) was read as SMN2 splice enh -6% and FLuc modulator 0%.
For CCCCC1CCC(C(=O)N2CC(=O)Nc3ccc(Cl)cc3C2c2ccc(F)cc2)CC1 (stereo not given) the results were SMN2 splice enh 7% and FLuc modulator -1%.
COc1ccccc1NC(=O)c1ccc(C)c(S(=O)(=O)N2CCCCC2)c1 was read as NPC1 promoter act 13%, Rab9 prom act -4%, ELG1 genotoxic -18% and FLuc modulator inconclusive.
O=C1CC(c2nc3ccccc3n2Cc2c(F)cccc2Cl)CN1c1cccc(C(F)(F)F)c1 (stereo not given) was read as SMN2 splice enh 7% and FLuc modulator -2%.
O=C(O)c1ccc(CSc2nnc(-c3ccccc3Br)o2)cc1 was read as NPC1 promoter act 2%, Rab9 prom act -1%, ELG1 genotoxic 6% and FLuc modulator 24µM*.
`CC(C)C(NC(=O)c1ccccc1NC(=O)c1ccccc1)C(=O)NNC(=O)c1ccncc1` (stereo not given) gave NPC1 promoter act -1%, Rab9 prom act 0%, ELG1 genotoxic 6% and FLuc modulator inconclusive.
`CCOC(=O)C1CCCN(C(=S)Nc2ccc(Nc3ccccc3)cc2)C1` (stereo not given) gave SMN2 splice enh 11µM*, NPC1 promoter act inconclusive, Rab9 prom act 1.4µM*, ELG1 genotoxic 9%, Luc counter 0% and FLuc modulator -7%.
`O=C(N/N=C/C=C/c1ccccc1)c1ccccn1` gave NPC1 promoter act inconclusive, Rab9 prom act 3.5µM*, ELG1 genotoxic inconclusive and FLuc modulator 17µM*.
For COc1ccc(CC(=O)Nc2nnc(C(C)C)s2)cc1 the results were NPC1 promoter act -1%, Rab9 prom act 1%, ELG1 genotoxic 6%, Luc counter -1% and FLuc modulator 3%.
For O=C(N/N=C/c1ccc(OC(=O)c2ccccc2Cl)cc1)c1ccccn1 the results were NPC1 promoter act 2.8µM*, Rab9 prom act inconclusive, ELG1 genotoxic 8.2µM* and FLuc modulator 1.5µM*.
O=C(C[C@@H]1C=Cc2ccccc2N1C(=O)c1ccccc1)c1ccccc1 was read as SMN2 splice enh -31%[9.22 µM] and Luc counter -3%[7.66 µM].
`COc1cccc(-c2cc(N3C(=O)Nc4ccccc4N3O)n[nH]2)c1` gave SMN2 splice enh -6%, NPC1 promoter act 4%, Rab9 prom act -3%, ELG1 genotoxic 1%, Luc counter -1% and FLuc modulator 15µM*.
CCCCCCCCCCCCCCCCOCC(CO)OC(C)=O (stereo not given) was read as SMN2 splice enh 3% and Luc counter 0%.
Cc1ccc(CN2CCSc3ccc(C(=O)NCCc4ccccc4)cc32)cc1 was read as SMN2 splice enh 13µM* and FLuc modulator -12%.
`c1ccc(-c2ccc3c(c2)NCCN3)cc1` gave NPC1 promoter act inconclusive, Rab9 prom act -1%[1.84 µM], ELG1 genotoxic 11% and FLuc modulator 13µM*.
`Cn1nc(C(=O)Nc2nc3ccccc3[nH]2)c2ccccc2c1=O` gave SMN2 splice enh 14%, NPC1 promoter act 13%, Rab9 prom act inconclusive, ELG1 genotoxic 4%, Luc counter -1% and FLuc modulator -17%.
Screening COc1ccc(-c2cc(C(=O)c3c(N)n(C)c(=O)n(C)c3=O)c3ccccc3n2)cc1 returned NPC1 promoter act inconclusive, Rab9 prom act inconclusive, ELG1 genotoxic inconclusive and FLuc modulator 0.38µM*.
`Cc1ccc(NC(=O)c2cc(S(=O)(=O)N3CCCCC3)c[nH]2)cc1N(C)C` gave FLuc modulator 0%.
For Cc1cc2sc(C)[n+](CCCOS(=O)(=O)O)c2cc1C the results were SMN2 splice enh -6%[9.22 µM] and Luc counter -4%[7.66 µM].
Screening Cc1cc(C(=O)NC2=NCCS2)c2ccccc2n1 returned SMN2 splice enh 17%, NPC1 promoter act -8%, Rab9 prom act 0%, ELG1 genotoxic 0%, Luc counter 1% and FLuc modulator -4%.
`Cc1ccc2nc(-c3ccc(NC(=O)CN4CCN(C(=O)c5ccco5)CC4)cc3)sc2c1` gave SMN2 splice enh inconclusive, NPC1 promoter act inconclusive, Rab9 prom act inconclusive, ELG1 genotoxic inconclusive, Luc counter 8% and FLuc modulator 4.8µM*.
`CC(C)c1ccc2oc3nc(N)c(C(=O)O)cc3c(=O)c2c1` gave NPC1 promoter act 0.32µM*, Rab9 prom act 0.5µM* and FLuc modulator 0.43µM*.
`CCCc1ccc2oc(C(=O)N(C)Cc3ccn[nH]3)c(C)c2c1` gave NPC1 promoter act inconclusive, Rab9 prom act inconclusive, ELG1 genotoxic 18µM* and FLuc modulator 15µM*.
`Cc1ccc(Cn2c(=O)n(Cc3ccccc3Cl)c(=O)c3cccnc32)cc1` gave SMN2 splice enh -4% and FLuc modulator -3%.
`Cn1c2c(c(=O)[nH]c1=O)C(c1ccc(O)cc1)C1=C(N2)c2ccccc2C1=O` (stereo not given) gave SMN2 splice enh -18%, NPC1 promoter act -11%, Rab9 prom act -4%, ELG1 genotoxic 1%, Luc counter -22% and FLuc modulator 17µM*.
`O=C(CN1C(=O)C2(SCC(=O)N2c2ccc(Cl)cc2)c2ccccc21)NCCc1ccccc1` (stereo not given) gave FLuc modulator 1%.
`CC(=O)NCCc1nc2cc(NC(=O)c3cccc([N+](=O)[O-])c3)ccc2n1C` gave NPC1 promoter act 2.8µM*, Rab9 prom act 2.8µM*, ELG1 genotoxic inconclusive and FLuc modulator inconclusive.
Cc1ccc2nc(N/N=C\c3ccc([N+](=O)[O-])o3)nc(-c3ccccc3)c2c1 was read as SMN2 splice enh -27%, NPC1 promoter act 0%, Rab9 prom act 3%, ELG1 genotoxic -19%, Luc counter 2% and FLuc modulator 7.6µM*.
